According to ChEMBL document CHEMBL1157539, “Thousands of chemical starting points for antimalarial lead identification” (Nature, 2010):

tested on: HepG2; test: GSK_TCMDC: Percent inhibition of human HepG2 cell line. Test compounds present at 10uM.; format: functional

| SMILES | Inhibition [%] |
| --- | --- |
| CN(C)CCNc1cc(-c2ccc3ccccc3c2)nc2ccccc12 | 24 |
| O=C(NCCCCN1CC=C(c2ccc3c(c2OCc2ccccc2)CCCC3)CC1)c1ccc(-c2ccc(C(F)(F)F)cc2)cc1 | 19 |
| CN1CCN(CCCN(Cc2ccc(-c3ccc(CNCCc4ccccc4)cc3)cc2)C(=O)c2cccs2)CC1.O=C(O)C(F)(F)F | 32 |
| N#Cc1ccc(-c2ccc(C(=O)NCCCCN3CCC(c4ccc5c(c4OCC(N)=O)CCCC5)CC3)nc2)cc1 | 21 |
| Cc1cc(N[C@@H](Cc2ccccc2)C(=O)NCCOc2ccccc2)nc(NCCc2ccccc2)n1.O=C(O)C(F)(F)F | 12 |
| CCc1ccc(-n2cc(C(=O)c3cc(Br)ccc3O)cc(C#N)c2=O)cc1 | 9 |
| CC(C)(CNCc1cccc(Oc2ccccc2)c1)c1nc(-c2ccnc(N)n2)c(-c2ccc(Cl)c(O)c2)[nH]1.Cl | 28 |
| CC(C)n1ncc2c(C(=O)N3CCCCCC3)cc(-c3ccccc3)nc21 | 0 |
| COc1ccc(CCNCCCCCCNCCc2ccc(OC)c(OC)c2Cl)c(Cl)c1OC.Cl | 19 |
| CC(=O)Nc1ccc(CN(C)C2CCN(c3cc(NC(=O)c4cccc(C)c4)ccn3)CC2)cc1.O=C(O)C(F)(F)F | 0 |
| NC(=O)C1CCN(Cc2ccc(-c3ccc(-c4nc5cc(F)ccc5[nH]4)cc3)cc2)CC1.O=C(O)C(F)(F)F | 12 |
| OC1=C2C(=Nc3ccccc3SC2c2ccccc2)c2ccccc21 (stereo not drawn) | 5 |
| Fc1cccc(COc2ccc(-n3ccc4c(NCCCn5ccnc5)ncnc43)cc2Cl)n1 | 14 |
